High-throughput results as filed in PubChem BioAssay.
The list is not random: actives were taken first. Their share in the collection is about 1.3%.
IL1B cytotox: cytotoxicity in IL-1B stimulated HUVEC, primary screen, cytotoxicity control for IL-1B NFkB translocation project, imaging, Hoechst nuclear count, IL-1B stimulus; HUVEC cell count loss; cell count reduction, % at 2 µM; 0.41% of 94,000 active; AID 845, 2007;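 active means cell count reduction more than 3 SD above the screen-wide mean, cut at about 70% in these data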;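 further: normalized per plate to untreated control cells as the no-loss baseline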
NFkB transloc inh: inhibitors of IL-1B driven NFkB p65 nuclear import, primary screen, imaging, HUVEC, IL-1B stimulus, high-content imaging. HUVEC IL-1B NFkB p65 nuclear translocation imaging. inhibition, % at 2 µM. 0.43% of 94,000 active. AID 796, 2007;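 active means inhibition above about 30% together with a positive call from visual inspection of the well image, limit read from the data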;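 further: nuclear over cytoplasmic p65 intensity ratio measured by imaging; 0% = IL-1B stimulated DMSO wells and 100% = unstimulated DMSO wells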
INS promoter inh: inhibitors of insulin promoter-driven GFP, primary screen, imaging, TRM-6 cells (human fetal islet line), eGFP reporter, cell count; reporter expression induced with tamoxifen; inhibition, % at 2 µM; 0.9% of 130,000 active;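 active means inhibition above the mean plus 3 SD, with well images judged a real hit on visual review, cut at about 60% in these data, passing the limit was not always enough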
IL1B NFkB pot: enhancers of NFkB p65 translocation in HUVEC – imaging, IL-1B stimulus, high-content imaging, primary screen; HUVEC IL-1B NFkB p65 nuclear translocation imaging; 0.3% of 94,000 active; AID 819, 2007; activation, % at 2 µM;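 active means activation above 40%, about the mean plus 3 SD, also judged a hit on visual image review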;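 further: percent activation is computed from the nuclear over cytoplasmic p65 intensity ratio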
Starred values were filed as active, the others as inactive; . = not tested or not shown.

SMILES	IL1B cytotox	NFkB transloc inh	INS promoter inh	IL1B NFkB pot
Cc1oc2c(c1C(=O)Nc1cccc(C(=O)O)c1)CCCC2	8.0	0.5	65.7*	-0.5
C/C(=N/NC(=O)c1ccoc1C)c1ccc(NC(=O)C2CCCC2)cc1	.	.	7.1	.
CN(NC(=O)c1cccc(Cl)c1)c1nc(-c2ccccc2)nnc1C(F)(F)F	-0.3	1.4	-44.1	-1.4
Cc1ccc(SCCC(=O)NC2CC2)cc1	.	.	14.3	.
CCCc1cc(=O)[nH]c(NCc2ccc(Cl)cc2)n1	89.8*	0.3	20.0	-0.3
O=C(/C=C/c1ccccc1)N/C(=C/c1ccccc1)C(=O)NCCCO	.	.	-44.1	.
Cc1ccc(-c2nn(-c3ccccc3)cc2CN(Cc2ccccc2)C(=O)c2ccco2)o1	11.2	-45.8	-3.3	45.8*
Cc1ccc(S(=O)(=O)N2CCN(C(=O)c3ccccc3)CC2)cc1	-6.2	-25.2	-25.0	25.2
CC(=O)N1N=C(c2cccs2)CC1c1cccs1 (stereo unspecified)	.	.	23.1	.
Cc1ccc(N2CC(C(=O)OCc3ccccc3)CC2=O)cc1 (stereo unspecified)	-3.9	-8.8	.	8.8
COc1ccc(S(=O)(=O)N(C)c2ccc(C(=O)NC3CCCC3)cc2)cc1	.	.	-21.4	.
Cc1ccc(-c2nn3c(C)nnc3s2)cc1NC(=O)C(C)C	5.1	-42.2	.	42.2*
CCc1ccccc1N(C1=NCCCS1)S(=O)(=O)c1ccc(C(C)(C)C)cc1	.	.	-8.3	.
CCC(Sc1nc2c(cnn2-c2ccc(Cl)cc2)c(=O)[nH]1)C(=O)OC (stereo unspecified)	.	.	80.0*	.
CC1(C)CC(=O)/C(=C(/O)CCCN2C(=O)c3ccccc3C2=O)C(=NC(C)(C)C)C1	.	.	-73.3	.
O=C(CCC(=O)c1cccs1)NCc1ccc(Cl)cc1	9.0	-11.9	70.0*	11.9
Cc1c(Br)c(C(=O)NCc2cc3cc(Cl)ccc3[nH]2)nn1C	.	.	-13.3	.
CN(Cc1ccc(O)cc1)C1CCCCC1	13.0	2.4	92.3*	-2.4
COc1ccc(Nc2nc(N)nc(COc3ccc(OC)cc3)n2)cc1	-7.1	33.0*	-34.3	-33.0
Cc1nn(C(=O)C(C)N2C(=O)c3ccccc3C2=O)c(C)c1Br (stereo unspecified)	22.9	1.1	-57.1	-1.1
CCCc1cc(=O)n2c([nH]c3ccccc32)c1C#N	-17.0	35.8*	-7.1	-35.8
CCOC(=O)N1CCC(n2c(SCC(=O)NCCc3ccc(S(N)(=O)=O)cc3)nc3ccccc3c2=O)CC1	.	.	-42.9	.
O=C(NCC(c1cccnc1)N1CCN(c2ccccc2)CC1)c1ccc2c(c1)OCO2 (stereo unspecified)	-2.2	-32.5	0.0	32.5
O=c1c(C(c2ccccc2)c2c(O)nc3n(c2=O)CCS3)c(O)nc2n1CCS2	.	.	-28.6	.
CCOC(=O)c1sc2cc([N+](=O)[O-])cc(SCCO)c2c1N	.	.	-50.0	.
SMILES	IL1B cytotox	NFkB transloc inh	INS promoter inh	IL1B NFkB pot
O=C(NCc1ccc(C(F)(F)F)cc1)C1CC(c2c(Cl)cccc2Cl)=NO1 (stereo unspecified)	3.6	-14.1	26.7	14.1
COc1ccc(-c2cc(-c3ccccc3)c(C#N)c(S(C)(=O)=O)n2)cc1	12.9	-9.2	57.1	9.2
O=C(Cc1ccccc1)Nc1ccccc1Oc1ccccc1	.	.	16.7	.
COc1ccc(NC(=O)CSc2nnc(C3CCCCC3)n2-c2ccccc2)cc1	54.7	81.2*	-20.5	-81.2
Cc1ccc(CNC(=O)c2ccc(-n3cccc3)cc2)cc1	.	.	100.0*	.
COc1ccc(C(=O)Nc2cccc(C(=O)NCc3ccco3)c2)cc1	.	.	66.7*	.
Cc1ccnc2nc(C(=O)OCC(=O)NCCc3ccccc3)nn12	.	.	73.3*	.
CCc1nc(Nc2ccc3c(c2)OCCO3)c2oc3ccccc3c2n1	0.8	6.4	85.7*	-6.4
CCOC(=O)c1c(NC(=O)CCN2CCOCC2)sc2c1CC(C)(C)OC2	.	.	38.5	.
COC(=O)c1ccc(CSc2nc3ccccc3o2)cc1	-15.0	-6.8	81.2*	6.8
CCOC(=O)c1cnn(-c2ccccc2)c1-n1cccc1C(=O)C(=O)Nc1ccc(OC)cc1	94.2*	-9.4	-27.6	9.4
CC1=NN(c2ccccc2)C(=O)C1(C)[N+](=O)[O-] (stereo unspecified)	.	.	-15.4	.
CCOC(=O)N1CCN(C(=O)CSc2ccc(-c3ccccc3)nn2)CC1	.	.	-2.9	.
Cc1cn(C(=O)C(C)N2C(=O)c3ccccc3C2=O)c(C)n1 (stereo unspecified)	87.4*	-6.3	-22.2	6.3
Cc1noc(C)c1C(=O)NCCC1=CCCCC1	19.0	-2.7	13.2	2.7
C=CCNC(=O)COC(=O)c1ccc(C)c(NC(=O)c2ccco2)c1	.	.	72.7*	.
CC(C)Nc1nc(NC(C)C)nc(N(C)C(N)=O)n1	5.1	-4.7	72.7*	4.7
